TRPML1 blocker: qHTS for Inhibitors of the Human Mucolipin Transient Receptor Potential 1 (TRPML1) | Mucolipin-1 (Homo sapiens), Q9GZU1 | TRPML1-inducible cells, Ca2+ dye fluorescence, FDSS; hits give low values; inhibition of EC80 agonist-evoked calcium signal | activity change, negative = inhibition, % (no concentration beside the values) | 390,000 compounds, 0.02% hits; in the data active means activity change below about -50%; inconclusive means between about -30% and that limit;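 further: stimulus is agonist 54-4 at its EC80 concentration; on the % scale 0 is the no-effect control and ±100 the full control effect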
Target sequence (Q9GZU1 whole entry, looked up): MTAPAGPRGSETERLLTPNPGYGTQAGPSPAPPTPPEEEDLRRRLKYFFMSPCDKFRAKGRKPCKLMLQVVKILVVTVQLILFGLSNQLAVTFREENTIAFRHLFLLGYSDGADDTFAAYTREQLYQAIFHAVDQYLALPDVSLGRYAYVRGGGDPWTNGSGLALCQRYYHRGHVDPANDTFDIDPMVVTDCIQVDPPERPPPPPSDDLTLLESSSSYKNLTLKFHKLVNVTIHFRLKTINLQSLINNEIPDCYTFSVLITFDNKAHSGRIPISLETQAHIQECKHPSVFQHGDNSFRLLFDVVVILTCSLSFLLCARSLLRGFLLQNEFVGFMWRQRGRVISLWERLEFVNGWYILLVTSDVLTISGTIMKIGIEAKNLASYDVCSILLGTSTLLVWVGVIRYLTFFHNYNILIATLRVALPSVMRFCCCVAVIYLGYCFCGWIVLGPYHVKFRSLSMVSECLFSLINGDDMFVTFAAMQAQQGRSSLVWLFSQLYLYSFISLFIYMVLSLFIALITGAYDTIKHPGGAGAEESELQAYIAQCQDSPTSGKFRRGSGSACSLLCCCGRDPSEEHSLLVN
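Tet-induced TRPML1-DL cells loaded with Ca8 no-wash calcium dye were read kinetically on FDSS. Compound addition was followed by EC80 agonist 54-4 (4 uM final); inhibition was read over 110 s.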
USP1 inh: Inhibitors of USP1/UAF1: Primary Screen | Potency, µM (top dose mostly 57.1 µM), for inactives: at the highest dose activity change, negative = inhibition, usual class: inhibitors | 390,000 compounds, 0.23% hits | AID 743255, 2014 | recombinant USP1/UAF1, Ub-Rhodamine cleavage fluorescence; active means well fitted inhibition curve with a large enough effect; inconclusive means small, poorly fitted or top-dose-only effect; inactive means no such curve, though single readings can be large or run the other way; further: potency means the concentration at half of the fitted maximal effect; on the % scale 0 is the no-effect control and ±100 the full control effect; nearly all actives have a fitted effect of over 60% in size
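USP1/UAF1 complex at 1 nM was preincubated with compound for 15 min at room temperature, then Ub-Rho substrate (150nM final) was added. Fluorescence (480/540 nm) was read kinetically, 6 reads every 60 seconds.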
TRPV1 agonist: HTS Assay for Compounds that Act as Agonists of the Vanilloid Receptor 1 | TRPV1-expressing cells, Fluo-8 calcium influx, agonist mode | 320,000 compounds, 0.19% hits | activation, % at 8.33 µM; in the data active means activation above about 80%; inconclusive means between about 30% and that limit; further: 0% is about no effect
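TRPV1-expressing cells were cultured overnight at 35.5C and loaded with Fluo-8 calcium dye for 40 to 90 min at room temperature. After a 10 s baseline, compound was added and calcium influx was read kinetically for 3 min (ex 480/em 520 nm).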
TRPV1 PAM: HTS Assay for Compounds that Act as Potentiators of the Vanilloid Receptor 1. 320,000 compounds, 0.02% hits. TRPV1-expressing cells, Fluo-8 calcium influx, capsaicin EC20 potentiation. potentiation, % at 8.33 µM; in the data active means potentiation above about 80%; inconclusive means between about 30% and that limit; further: 0% is about no effect
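Cells expressing TRPV1 were dye-loaded with Fluo-8 and read kinetically: 10 s baseline, 3 min after compound (agonist portion), then 2 min after EC20 capsaicin (allosteric enhancer portion). Calcium-bound dye fluorescence at 480/520 nm.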
TRPML1 ag: qHTS for Agonists of the Human Mucolipin Transient Receptor Potential 1 (TRPML1). 410,000 compounds, 0.12% hits. TRPML1-expressing cells, Ca2+ dye fluorescence, FDSS. AID 624414, 2012. activation, % (no concentration beside the values). Mucolipin-1 (Homo sapiens), Q9GZU1; in the data active means activation above about 50%; inconclusive means mostly about 30% to 49%; further: 0% is about no effect
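Agonist activity was taken from a 110 s kinetic Ca2+ dye read on the FDSS after pinning compounds onto TRPML1-DL cells. The cells were seeded at 1,500/well with Tet inducer, incubated about 16 h, then dye-loaded at room temperature.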
* marks the source's active call; other numbers are inactive results; i = inactive; u = inconclusive; x = no result shown. Compounds with a hit are over-represented: about 0.4% of the library has one in this group of screens.

SMILES | TRPML1 blocker | USP1 inh | TRPV1 agonist | TRPV1 PAM | TRPML1 ag
O=C(O)Cn1c(SCCOc2ccccc2)nc2ccccc21 | -6 | -17% | -2 | -9 | 1
O=C(Nc1cccc([N+](=O)[O-])c1)c1ccncc1 | 13 | -10% | -5 | -21 | 0
COc1ccc(NC2c3ncccc3C(=O)N2Cc2cccs2)cc1 (stereo not given) | -6 | -2% | u | -31 | 1
C=CCNc1oc(-c2ccco2)nc1S(=O)(=O)c1ccccc1 | -2 | -12% | 0 | 18 | 3
Cc1[nH][nH]c(=O)c1C(c1c(C)[nH][nH]c1=O)c1cn(Cc2ccc(Cl)c(Cl)c2)c2ccccc12 | -18 | 28µM* | 1 | 10 | 2
O=C1C=C(NCc2ccccc2)c2ccccc2C1=O | 7 | 2.5µM* | 1 | -1 | -1
CC(C)CN1C(=O)C(=O)N(CC(=O)c2ccc3c(c2)CCCC3)C1=O | 10 | -6% | 16 | 0 | 1
O=c1c(N2CCOCC2)coc2ccccc12 | -21 | -16% | -2 | -6 | 0
Cc1c(Cl)cccc1NC(=O)Nc1nnc(N(C)Cc2ccccc2)s1 | -15 | 17% | x | x | 58*
O=c1oc2cc(O)ccc2cc1-c1nc2ccccc2o1 | x | x | x | x | 99*
C=CCc1cccc2cc(C(=O)NNC(=O)c3ccncc3)c(=O)oc12 | -17 | -19% | 81* | -10 | 0
Cc1cc(Br)ccc1NC(=O)CNC(=O)CNc1cccc([N+](=O)[O-])c1 | 0 | -7% | 3 | -1 | -1
Cn1c(SC(C(=O)Nc2ccc(F)cc2)c2ccccc2)nc2ccccc21 (stereo not given) | 27 | -17% | 85* | -4 | -1
CC1CN(c2nc3c(c(=O)n(Cc4ccc(Cl)cc4)c(=O)n3C)n2C)CC(C)O1 (stereo not given) | 1 | -1% | 106* | -10 | 0
CCN1CCc2c(sc(NC(=O)CSc3ccccc3)c2-c2nc3ccccc3s2)C1 | -14 | i | u | -2 | 70*
O=Cc1ccc(-c2cccs2)s1 | -15 | -4% | x | x | 1
O=C1C=C(Nc2ccccc2O)c2ccccc2C1=O | -2 | 18µM* | 8 | 3 | 3
O=C1C=CC(=O)c2c(O)c(N3CCN(CCOCCO)CC3)c(Br)c(O)c21 | 5 | 2µM* | x | x | 0
CC(C)Oc1ccc(NC(=O)Oc2ccccc2)cc1 | -7 | -4% | 6 | -5 | 0
CC(C)CNC(=O)C1CCN(c2ccc(S(=O)(=O)N3CCOCC3)cc2Cl)CC1 | 11 | 2% | -2 | -40 | 0
Cc1nnsc1C(=O)NC1CCCc2c1cnn2-c1ccccc1F (stereo not given) | 27 | -3% | u | -17 | 0
Cc1nc(-n2[nH]c3c(c2=O)CCCC3)[nH]c(=O)c1Cc1ccccc1 | -8 | 28µM* | -6 | 27 | 12
CC(=O)c1ccc(NC(=O)N2CCN(c3cccc(Cl)c3)CC2)cc1 | 3 | -4% | 0 | 2 | 0
Cc1ccc(O)c(C(=O)c2cc(C#N)c(=O)n(-c3nccs3)c2)c1 | -6 | 18µM* | -1 | 5 | 63*
CCOC(=O)c1sc(NC(=O)CN2C(=O)C3CC=CCC3C2=O)nc1C (stereo not given) | -6 | -16% | -2 | 0 | 0
O=C(O)CCCN1C(=O)/C(=C\c2ccc(-c3nc4ccccc4s3)o2)SC1=S | x | u | 28 | 24 | x
Cc1ccc(C(=O)c2c(C)oc3c2C(=O)C(=O)c2ccccc2-3)cc1 | 16 | 14µM* | -10 | -3 | 12
COc1ccc(C(=O)Nc2ccc(C(=O)O)cc2NC(=O)c2ccc(OC)cc2)cc1 | 0 | -3% | -2 | 7 | 0
CC(C)c1ccc(OCC(=O)Nc2ccncc2)cc1 | 7 | -16% | 95* | -14 | 1

Screens: PubChem, National Center for Advancing Translational Sciences (NCATS)
